Assay outcomes from PubChem BioAssay.
A selection: hits, their analogues and other compounds. The true share with any hit is near 1.3%.
MazF activator – activators of E. coli MazEF toxin-antitoxin RNase. P0AE70. FAM/BHQ RNA-DNA oligo cleavage fluorescence, 5 h. activation, % at 20 µM. 350,000 compounds, 0.32% hits. AID 504720; in the data active means activation above about 50%
Target sequence (P0AE70 whole entry, looked up): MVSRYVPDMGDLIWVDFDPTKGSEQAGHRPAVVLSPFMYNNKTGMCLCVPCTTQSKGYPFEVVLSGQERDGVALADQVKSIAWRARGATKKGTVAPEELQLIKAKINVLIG
TcdB inh – inhibitors of Clostridioides difficile toxin B glycohydrolase. TcdB glycohydrolase enzymatic assay, plate reader. inhibition, % at 9.99 µM. P18177. 350,000 compounds, 0.24% hits. AID 652162; in the data active means inhibition above about 10%
PfHsp40 yeast – restores yeast growth despite PfHsp40 toxicity. growth rescue, % at 12.5 µM. 340,000 compounds, 0.68% hits. S. cerevisiae expressing PfHsp40, growth rescue, ATP luminescence; in the data active means growth rescue above about 28%, passing the limit was not always enough; inconclusive means no clear call, values can overlap the other calls;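 further: yeast W303a lacking pdr1 and pdr3 grown in galactose medium; growth measured after three days at 30 °C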
RN4220 kill – kills Staphylococcus aureus RN4220; S. aureus RN4220 growth, OD600, 16 h; AID 1259311; inhibition, % (test concentration not listed); 330,000 compounds, 0.33% hits; in the data active means inhibition above about 85%
Mtb hypoxia rep – inhibitors of hypoxia-regulated fluorescent reporter in Mycobacterium tuberculosis; M. tuberculosis hypoxia-regulated fluorescent reporter, fluorescence; AID 1159583; 300,000 compounds, 0.1% hits; fluorescence inhibition, % (no concentration beside the values); in the data active means fluorescence inhibition mostly above about 23%, no sharp cut-off; inactive means mostly below about 17%
Sa ugtP lethal – growth inhibition of S. aureus ugtP deletion strain; growth inhibition, % (test concentration not listed); 330,000 compounds, 0.54% hits; S. aureus RN4220 ugtP deletion, OD600 growth, 16 h; in the data active means growth inhibition above about 68%
Of the large screens only hits and unclear results are named; the others gave an inactive call.

CC(=NNC(=O)CN1CCN(S(=O)(=O)c2ccc(Br)cc2)CC1)c1ccncc1	none (no result: MazF activator, TcdB inh, PfHsp40 yeast)
Cc1cc(C(=O)CN2C(=O)NC3(CCCCC3)C2=O)c(C)n1C	none
Cc1cc(C(=O)N/N=C/c2ccc(-c3cccc(Cl)c3Cl)o2)n[nH]1	MazF activator 50.8 (no result: TcdB inh, RN4220 kill, Mtb hypoxia rep, Sa ugtP lethal)
CCN(CC)CCn1c(=O)n(-c2ccc(Cl)cc2)c(=O)c2c3c(sc21)CN(C)CC3	MazF activator 660
Cc1cccc(C2CC(c3ccccc3)Nc3nc(N)nn32)c1 (configuration not stated)	PfHsp40 yeast 48 (no result: Mtb hypoxia rep)
O=C(NC(=S)Nc1ccc(O)cc1)c1ccccc1Cl	TcdB inh 16.5
O=c1cc(-c2ccccc2)oc2cc(O)c(O)c(O)c12	PfHsp40 yeast 141 (no result: Mtb hypoxia rep)
C[C@H](CO)N1C[C@H](C)[C@H](CN(C)Cc2ccc(F)cc2)Oc2cc(C#CCN(C)C)ccc2S1(=O)=O	none (no result: MazF activator, PfHsp40 yeast, RN4220 kill, Mtb hypoxia rep, Sa ugtP lethal)
Cc1ccc2c(c1)sc(-c1ccc(N(C)C)cc1)[n+]2C	RN4220 kill 100, Sa ugtP lethal 101 (not shown: Mtb hypoxia rep)
COc1ccccc1-n1cnnc1SCc1csc(-c2ccccc2)n1	none (no result: TcdB inh)
COc1cccc(NC(=O)N[C@H]2C=C[C@H](CC(=O)NCc3ccccn3)O[C@H]2CO)c1	none (no result: MazF activator, PfHsp40 yeast, RN4220 kill, Mtb hypoxia rep, Sa ugtP lethal)
COc1cc2ccccc2cc1C(=O)N/N=C/c1cccs1	TcdB inh 12.6 (no result: PfHsp40 yeast, RN4220 kill, Mtb hypoxia rep, Sa ugtP lethal)
Cn1nc(-c2ccc(C(=O)Nc3cccc(Cl)c3)cc2)c2ccccc2c1=O	MazF activator 101 (no result: TcdB inh)
COCCCNC(=O)C1CCN(S(=O)(=O)c2c(C)noc2/C=C\c2ccc(OC)cc2)CC1	none (no result: TcdB inh)
Cc1nnc(SCC2=C(C(=O)O)N3C(=O)C(NC(=O)Cc4ccccc4)C3SC2)s1 (configuration not stated)	RN4220 kill 100, Sa ugtP lethal 100 (not shown: Mtb hypoxia rep)
O=C(NN=Cc1ccc([N+](=O)[O-])s1)c1cncc(Br)c1	Sa ugtP lethal 99.1 (no result: MazF activator, TcdB inh, PfHsp40 yeast)
Cc1ccc(NC2(C(N)=O)CCCC2)cc1	none
CCN1CCN(CC(=O)Nc2cc(S(=O)(=O)N3CCCCC3)ccc2Cl)CC1	PfHsp40 yeast 56
CC(=O)OCC1=C(C(=O)OC(C)(C)C)N2C(=O)[C@@H](NC(=O)Cc3ccccc3)[C@H]2SC1	RN4220 kill 96, Sa ugtP lethal 94
CCOC(=O)CSc1nc2c(c(=O)n1-c1ccc(OCC)cc1)SCC2	PfHsp40 yeast 40
COCc1nnc(NS(=O)(=O)c2ccc(OC)cc2)s1	none
C[C@@H]1CCCCO[C@@H](CN(C)C(=O)Nc2ccc(C(F)(F)F)cc2)[C@@H](C)CN([C@H](C)CO)C(=O)c2cc(NC(=O)CCCCCC(=O)Nc3ccccc3N)ccc2O1	none (no result: MazF activator, PfHsp40 yeast, RN4220 kill, Mtb hypoxia rep, Sa ugtP lethal)
C=C[C@]12CC[C@H](OC(C)=O)CC1=CCC1C2CC[C@@]2(C)C1CCC21OCCO1 (some centres not stated)	Sa ugtP lethal 92
O=C(O)C/C(=C\c1cccc(NC(=O)c2ccccc2Cl)c1)c1nc2ccccc2s1	PfHsp40 yeast 28
COc1ccccc1CNC(=O)C[C@@H]1C=C[C@H](NC(C)=O)[C@@H](CO)O1	none (no result: MazF activator, PfHsp40 yeast, RN4220 kill, Mtb hypoxia rep, Sa ugtP lethal)
CCC1OC(=O)C(C)C(OC2C[C@@](C)(OC)C(O)C(C)O2)C(C)C(O[C@@H]2OC(C)CC(N(C)C)C2O)[C@](C)(O)CC(C)C(=NOCOCCOC)C(C)C(O)[C@]1(C)O (some centres not stated)	none (no result: RN4220 kill, Mtb hypoxia rep, Sa ugtP lethal)
Cc1cccc(C(=O)NNC2=C(C(=O)C(F)(F)F)CCC2)c1O	RN4220 kill 98.6, Sa ugtP lethal 98.3 (no result: TcdB inh)
c1ccc(-c2nnc(SCC3CCCO3)nc2-c2ccccc2)cc1 (configuration not stated)	none
Cc1cc2cc(C(c3nnnn3Cc3ccccc3)N3CCc4ccccc43)c(=O)[nH]c2cc1C (configuration not stated)	none (no result: TcdB inh)
c1ccc(C[n+]2c(-c3ccccc3)csc2Nc2ccccc2)cc1	Sa ugtP lethal 85
CC1=C(C(=O)OCC(Cl)(Cl)Cl)N2C(=O)C(NC(=O)Cc3ccccc3)C2SC1 (configuration not stated)	none
Cc1no[n+]([O-])c1COc1cccc(C=NNc2nncn2N)c1	none (no result: MazF activator, TcdB inh, PfHsp40 yeast)
CC(=NN=C(N)SC1CC(=O)N(c2ccc(Cl)c(Cl)c2)C1=O)c1cccs1 (configuration not stated)	RN4220 kill 100.3, Sa ugtP lethal 98.8 (no result: MazF activator, TcdB inh, PfHsp40 yeast)
Oc1ccc(-c2nc3ccc4ccccc4c3c3c2CCC3)cc1O	Sa ugtP lethal 98.4 (no result: TcdB inh)
COc1ccc(Nc2nc3ccc(OC)cc3s2)cc1	none
O=[N+]([O-])c1ccc(O)c(C=NNc2ccc(S(=O)(=O)O)cc2)c1	RN4220 kill 89
O=C(C1CCCC1)N1CC2(C1)[C@@H](c1ccccc1)[C@@H](CO)N2C(=O)c1cccnc1	none (no result: MazF activator, PfHsp40 yeast, RN4220 kill, Mtb hypoxia rep, Sa ugtP lethal)
O=C1CCCc2c1cc(-c1ccccc1)n2-c1ccc(O)cc1	none
CNC[C@@H]1Oc2c(NS(=O)(=O)c3c(C)noc3C)cccc2C(=O)N([C@H](C)CO)C[C@H]1C	none (no result: MazF activator, PfHsp40 yeast, RN4220 kill, Mtb hypoxia rep, Sa ugtP lethal)
O=C(NC=NOCc1ccc(Cl)cc1Cl)NOCc1c(Cl)cccc1Cl	none (no result: MazF activator, TcdB inh, PfHsp40 yeast)
O=C(CSc1nc2ccccc2[nH]1)NN=Cc1ccncc1	none (no result: MazF activator, TcdB inh, PfHsp40 yeast)
O=S(=O)(N[C@H]1CC[C@@H](CCn2cc(-c3ccccn3)nn2)O[C@H]1CO)c1cccc(F)c1	none (no result: MazF activator, PfHsp40 yeast, RN4220 kill, Mtb hypoxia rep, Sa ugtP lethal)
c1ccc2sc(NC3=NCCN3)nc2c1	PfHsp40 yeast 186
c1ccc(-c2nnc(SCC3CCCCO3)nc2-c2ccccc2)cc1 (configuration not stated)	Sa ugtP lethal 93.7
Cc1c(N2C(=O)/C(=C\c3ccc(N(C)C)cc3)N(C)C2=S)c(=O)n(-c2ccccc2)n1C	MazF activator 131 (no result: TcdB inh, Mtb hypoxia rep)
Cc1ccc(NC(=O)c2ccc(-c3nn(C)c(=O)c4ccccc34)cc2)cc1	none
COCC(=O)Nc1ccc2c(c1)OC[C@@H](C)N(Cc1cccc(F)c1)C[C@H](C)[C@@H](OC)CN(C)C2=O	none (no result: MazF activator, PfHsp40 yeast, RN4220 kill, Mtb hypoxia rep, Sa ugtP lethal)
CCCNC(=O)C[C@@H]1C[C@H]2c3cc(NC(=O)COC)ccc3O[C@H]2[C@H](CO)O1	none (no result: MazF activator, PfHsp40 yeast, RN4220 kill, Mtb hypoxia rep, Sa ugtP lethal)
Cc1cc2cc(C(c3nnnn3Cc3ccco3)N3CCc4ccccc43)c(=O)[nH]c2cc1C (configuration not stated)	MazF activator 79 (no result: TcdB inh)
O=C(NC(NC(=S)Nc1ccc(Cl)cc1Cl)C(Cl)(Cl)Cl)c1cccc([N+](=O)[O-])c1 (configuration not stated)	RN4220 kill 87 (no result: TcdB inh)
C[C@@H]1CN([C@@H](C)CO)C(=O)c2cc(NS(=O)(=O)c3cn(C)cn3)ccc2O[C@@H](C)CCCCO[C@@H]1CN(C)C(=O)NC1CCCCC1	none (no result: MazF activator, PfHsp40 yeast, RN4220 kill, Mtb hypoxia rep, Sa ugtP lethal)
NCCCCc1ccc2ccc3cccc4ccc1c2c34	RN4220 kill 101, Sa ugtP lethal 100
c1ccn2cc(-c3ccc4c(c3)OCCO4)nc2c1	none
O=c1oc(-c2ccccc2)cc(Cl)c1Cl	PfHsp40 yeast 556
